High-throughput results from PubChem BioAssay.
The sample as a whole holds a higher share of hits than the screen did.
MITF inhib = blocks MITF activity; actives 0.28% (n = 37,000); TRPM1 promoter luciferase, luminescence, 24 h; inhibition, % (concentration not given with the values); in the data active = inhibition above about 85%; inconclusive = no clear call, values can overlap the other calls; inactive = below about 68%;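 also: human melanocyte line stably carrying TRPM1 promoter luciferase reporter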
Hedgehog inh = blocks Sonic Hedgehog signaling | Shh-LIGHT2 Gli-luciferase reporter, 30 h | inhibition, % (test concentration not listed) | actives 2.1% (n = 22,000) | AID 2313;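 active = mean inhibition across valid replicates above about 65%, limit read from the data; inconclusive = mean under the limit, yet half or more replicates past it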;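 also: pathway switched on by Shh-conditioned medium diluted 1 in 25 in low serum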
A number is an active result; - = inactive; ? = inconclusive; . = not tested or not shown.

SMILES	MITF inhib	Hedgehog inh
CC(C)NC(=O)N(C)C[C@H]1Oc2c(NC(=O)NC3CCCCC3)cccc2C(=O)N([C@H](C)CO)C[C@H]1C	-	68.6
O=C(CSc1n[nH]c(-c2ccc(Cl)cc2)n1)c1ccc(Br)cc1	-	.
C=C[C@H]1CN2CC[C@H]1C[C@@H]2C(O)c1ccnc2ccc(OC)cc12 (stereo partly drawn)	-	-
Oc1c(C(Nc2ccccn2)c2ccccn2)cc(Cl)c2cccnc12 (stereo not drawn)	-	.
CC(=O)Nc1ccc(C(=O)CSc2nnc(-c3cccc(Br)c3)o2)cc1	-	.
C[C@@H]1CN([C@H](C)CO)C(=O)c2cccc(NC(=O)Nc3ccc(C(F)(F)F)cc3)c2O[C@@H]1CN(C)S(=O)(=O)c1ccc(Cl)cc1	-	-
CO[C@@]12[C@@H]3NC3CN1C1=C(C(=O)C(N)=C(C)C1=O)[C@@H]2COC(N)=O (stereo partly drawn)	-	67
C[C@H](CO)N1C[C@H](C)[C@H](CN(C)S(=O)(=O)c2ccccc2)Oc2c(NC(=O)Nc3ccc(F)cc3)cccc2C1=O	-	70.5
Cc1cccc(N=Cc2c(O)n(-c3ccccc3)c(=O)c3ccccc23)c1	-	-
CCC(=O)[C@@]1(C)[C@H](C)C[C@H]2[C@@H]3CCC4=CC(=O)C=C[C@]4(C)[C@H]3[C@@H](O)C[C@@]21C	-	65
Cc1ccc(O)c(C2=Nc3ccccc3N=C(C(F)(F)F)C2)c1	-	-
CCc1ccc2nc(N3C(=O)C(=O)C(C(=O)c4ccco4)C3c3cc(OC)ccc3OC)sc2c1 (stereo not drawn)	-	.
C[C@H](CO)N1C[C@H](C)[C@@H](CN(C)S(=O)(=O)c2ccc(Cl)cc2)Oc2c(NC(=O)C3CCCCC3)cccc2C1=O	-	-
Cc1ccc(S(=O)(=O)N(C)C[C@H]2Oc3c(NC(=O)Nc4ccc5c(c4)OCO5)cccc3C(=O)N([C@@H](C)CO)C[C@H]2C)cc1	-	-
O=C(Cc1ccccc1[N+](=O)[O-])Nc1ccccc1C(=O)NC1CCCCC1	-	.
CCN(CCS(=O)(=O)c1ccc(Cl)cc1)S(=O)(=O)c1ccc(Cl)cc1	-	.
C[C@H]1CN([C@@H](C)CO)C(=O)c2cccc(NC(=O)NC3CCCCC3)c2O[C@H]1CN(C)S(=O)(=O)c1ccc(Cl)cc1	-	112.3
C[C@@H]1CN([C@H](C)CO)C(=O)c2cccc(NC(=O)NC3CCCCC3)c2O[C@H]1CN(C)S(=O)(=O)c1ccc(F)cc1	-	-
Cc1oc(-c2ccc3c(c2)OCCO3)cc1C(=O)NCC(=O)O	86.4	.
COC(=O)/C=C1/NCC(OC(=O)c2ccc(C(C)(C)C)cc2)CNC1=O (stereo not drawn)	-	-
O=C1c2ccccc2-[n+]2ccc3c([nH]c4ccccc43)c21	108	?
C[C@@H]1CN([C@H](C)CO)C(=O)Cc2cc(NC(=O)Cc3cn(C)c4ccccc34)ccc2O[C@H]1CN(C)C(=O)Nc1ccc(C(F)(F)F)cc1	-	83.4
C[C@H](CO)N1C[C@H](C)[C@@H](CN(C)S(=O)(=O)c2ccc(Cl)cc2)Oc2c(NC(=O)c3ccc(-c4nccs4)cc3)cccc2C1=O	-	-
O=c1c2ccccc2c(C=Nc2cccc(C(F)(F)F)c2)c(O)n1-c1ccccc1	-	-
O=C(/C=C/c1ccccc1)Oc1ccccc1	-	.
SMILES	MITF inhib	Hedgehog inh
O=C(CSc1nc2ccc([N+](=O)[O-])cc2[nH]1)Nc1cc(C(F)(F)F)cc(C(F)(F)F)c1	87	.
O=C(CSc1nc2ccc([N+](=O)[O-])cc2[nH]1)Nc1ccc2c(c1)OCCO2	-	.
Cc1ccc(N2C3=C(C(=O)CC(C)(C)C3)C(c3cccs3)C3=C2CC(C)(C)CC3=O)cc1C	-	-
C[C@H]1CN([C@@H](C)CO)C(=O)c2cccc(NC(=O)Nc3ccc(F)cc3)c2O[C@H]1CN(C)S(=O)(=O)c1ccc(Cl)cc1	-	108.0
CCC(=O)NC(c1ccco1)c1cc(Cl)c2cccnc2c1O (stereo not drawn)	-	104.4
CCOc1cc(C2N=C(Nc3nc4ccccc4o3)NC3=C2C(=O)CC(C)(C)C3)ccc1O (stereo not drawn)	-	.
Cc1ccccc1NC(=O)CCC(=O)OC1CCC(C(C)(C)C)CC1 (stereo not drawn)	-	-
CN(CC(=O)Nc1ccccc1[N+](=O)[O-])S(=O)(=O)c1ccc(Br)cc1	-	.
C[C@H]1CN([C@@H](C)CO)C(=O)c2cccc(NC(=O)C3CC3)c2O[C@H]1CN(C)S(=O)(=O)c1ccc(Cl)cc1	-	90
COCCC(=O)C1=CSC2=C(C(=O)CC(C)(C)C2)C1c1ccncc1 (stereo not drawn)	-	-
Cc1onc(-c2ccccc2)c1C(=O)NC1C(=O)N2[C@@H]1SC(C)(C)[C@@H]2C(=O)O (stereo partly drawn)	-	-
Cc1cc(C)c2nc(-c3ccccn3)cc(C(=O)NCc3ccc(S(N)(=O)=O)cc3)c2c1	-	.
COc1ccc(NC(=O)c2cc(-c3ccccn3)nc3c(C)cc(C)cc23)c([N+](=O)[O-])c1	86.8	.
C[C@H](CO)N1C[C@H](C)[C@H](CN(C)S(=O)(=O)c2ccc(F)cc2)Oc2c(NC(=O)NC3CCCCC3)cccc2C1=O	-	93.2
Cc1ccc(S(=O)(=O)N(C)C[C@@H]2Oc3c(NC(=O)Nc4ccccc4)cccc3C(=O)N([C@H](C)CO)C[C@@H]2C)cc1	-	120.9
C[C@H](CO)N1C[C@H](C)[C@H](CN(C)C(=O)Nc2ccc(F)cc2)Oc2ccc(NC(=O)Nc3ccc(C(F)(F)F)cc3)cc2C1=O	-	69.3
Cc1ccc(S(=O)(=O)N(C)C[C@@H]2Oc3c(NS(=O)(=O)c4c(C)noc4C)cccc3C(=O)N([C@H](C)CO)C[C@@H]2C)cc1	-	-
CCC(=O)OC1(C(=O)CCl)[C@@H](C)C[C@H]2[C@@H]3CCC4=CC(=O)C=C[C@]4(C)[C@@]3(F)[C@@H](O)C[C@@]21C (stereo partly drawn)	-	-
CC(C)NC(=O)N(C)C[C@@H]1Oc2c(NC(=O)NC3CCCCC3)cccc2C(=O)N([C@H](C)CO)C[C@H]1C	-	-
C[C@@H]1CN([C@@H](C)CO)C(=O)c2cccc(NC(=O)NC3CCCCC3)c2O[C@@H]1CN(C)S(=O)(=O)c1ccc(Cl)cc1	-	-
Cc1ccc(S(=O)(=O)N(C)C[C@@H]2Oc3c(NS(=O)(=O)c4c(C)noc4C)cccc3C(=O)N([C@@H](C)CO)C[C@@H]2C)cc1	-	89
C[C@@H]1CN([C@@H](C)CO)C(=O)c2cccc(NC(=O)Nc3ccc(C(F)(F)F)cc3)c2O[C@@H]1CN(C)S(=O)(=O)c1ccc(Cl)cc1	87.4	?
Cc1c(Br)sc2sc(-c3ccnc(SCC(=O)NC(C)C)n3)c(C)c12	-	-
O=C(CN1C(=O)c2ccccc2S1(=O)=O)Nc1ccccc1-c1ccccc1	-	.
OC[C@H]1O[C@@H](n2cnc3c(NCc4ccco4)ncnc32)[C@H](O)[C@@H]1O	-	97.8
SMILES	MITF inhib	Hedgehog inh
Cc1oc2cc(OC(C)C)ccc2c(=O)c1-c1ccc2c(c1)OCCO2	-	-
CCC(=O)OCC(=O)[C@@]1(OC(=O)CC)[C@H](C)CC2C3C([C@@H](O)C[C@@]21C)[C@@]1(C)C=CC(=O)C=C1C[C@H]3Cl (stereo partly drawn)	-	68
COc1ccc(-n2c(CC#N)nnc2SCc2c(C)c(C)c(C)c(C)c2C)cc1	-	-
FC(F)(F)COc1cc(-c2n[nH]c(=S)n2Cc2ccco2)cc(OCC(F)(F)F)n1	-	-
O=C(CCSc1nc2ccccc2o1)N1CCOCC1	-	.
CC1(C)CC(=O)C(C=NC(CO)(CO)CO)=C(O)C1	-	-
CC1(C)CC(=O)c2c([nH]c(-c3ccccc3)c2-c2ccccc2)C1	-	-
